Compound activity: PubChem, National Center for Advancing Translational Sciences (NCATS)
This excerpt belongs to a sample that is enriched for hits.
Pf Dd2 inh: qHTS Primary assay for Inhibitors of Plasmodium falciparum Dd2 growth in vitro | actives 4.3% (n = 120,000) | P. falciparum Dd2 growth, SYBR Green, 72 h | AID 1347417, 2020 | Potency, µM (series often up to 28.9 µM), without a hit: top-dose activity, negative = inhibition, hits mostly inhibitors; active means well fitted inhibition curve with a large enough effect;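 further: plate controls were DMSO vehicle for no effect and reference drug for full effect; nearly all actives have a fitted effect of over 65% in size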
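Readout: SYBR Green fluorescence, 485 nm excitation, 535 nm emission, after ~16 h lysis at 37C. Before that, Dd2-infected red cells (2.5% hematocrit) grew 72 h with compound, 29 uM top final concentration.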
* marks the source's active call; other numbers are inactive results; i = inactive; [ ] = remark or other dose. Potency means the concentration at half of the fitted maximal effect.

SMILES	Pf Dd2 inh
CN1CCNc2cc(NCc3ccccc3)ncc2C1	-1%[44.1 µM]
COc1c(C)cccc1C(=O)N1CCC2(CC1)Nc1ccccc1NC2=O	-2%
CCCn1cc2c3c(cccc31)CN(C(=O)c1ccc(OC)cc1)CC2	i
COCCOCc1nc(C2CCN(C(=O)Nc3ccc(OC)c(OC)c3)CC2)no1	6%
COCCNC(=O)[C@@H]1C[C@@H](O)CN1C1CCN(C(=O)c2ccco2)CC1	19%
O=C(Cc1ccccc1)Nc1sc2c(c1C(=O)Nc1cccc(Cl)c1)CCCCC2	i
CCOC(=O)c1cc(-c2ccccc2)n(CCC(=O)Nc2ccc(C)cc2Cl)c1C	-47%
COc1ccc(N2CCN(c3ncncc3-c3nc(-c4ccccc4)no3)CC2)cc1	-20%
COc1ccc(-c2ccnc(N[C@H]3CO[C@H]4[C@@H]3OC[C@H]4OC(=O)Nc3ccc(C(C)(C)C)cc3)n2)cc1	i
O=C(O)c1cnc(NCc2ccccn2)nc1-c1ccncc1	i
O=C(c1cc2c(Cl)nc3ccccc3c2s1)N1CCCCC1	12%
CNC(=O)CCn1ncc2cc(OCc3ccccc3-c3cc(F)ccc3C)ccc21	3.2µM*
COc1ccccc1-c1noc(-c2nnn3c2COC(c2ccc(F)cc2)C3)n1 (stereo not drawn)	i
O=C1NC2(CCCN(Cc3ccccn3)C2)COc2ccccc21 (stereo not drawn)	0.63µM*
Cc1ncncc1C(=O)N1CCOC(CC(c2ccccc2)c2ccccc2)C1 (stereo not drawn)	-17%
O=C(NCCc1nc(-c2ccccc2)cs1)C1CC(=O)N(c2n[nH]c3ccccc23)C1 (stereo not drawn)	-3%
COc1ccccc1NC(=O)Cn1c(C)ccc(NS(=O)(=O)c2ccccc2)c1=O	1.4µM*
C=C[C@H]1CN2CC[C@H]1C[C@@H]2CNCc1ccc(N(C)C)cc1	i
C#C[C@H]1CN2CC[C@H]1C[C@@H]2CNS(=O)(=O)c1ccccc1	i
c1coc(-c2noc(CNCc3cccnc3-n3cncn3)n2)c1	5%
COc1ccccc1N1CCN(C(=O)[C@H]2O[C@H](CCN3CCN(c4ccccc4)CC3)CC[C@@H]2O)CC1	i
CCC(CC)C(=O)NC[C@H]1O[C@@H](CC(=O)NCc2ccc(F)cc2)[C@H](O)[C@@H]1O	-1%[44.1 µM]
C=Cc1cccc(-c2nccn2-c2cccc(CN)c2)c1	-28%
CC(C)Oc1cccc2c1c(NC(=O)C1CCN(C)C1)nn2Cc1ccccc1 (stereo not drawn)	2.2µM*
COC(=O)c1sccc1S(=O)(=O)N(CC(=O)Nc1ccccc1F)c1ccccc1	55%
SMILES	Pf Dd2 inh
CN1CC(c2ccccc2)CC2(CCN(C(=O)c3ccccc3)CC2)C1 (stereo not drawn)	i
Cc1ccccc1CC(=O)N1C[C@@H](CO)[C@H](c2ccncc2)C1	25%
C[S+](=O)([O-])CCn1ncc2cc(OCc3cccc(-c4cncnc4)c3)ccc21	i
Cc1ccc(-n2c(SCC(=O)NCc3ccc(F)cc3)nc3c([nH]c4ccccc43)c2=O)cc1	i
Cc1cc(C(=O)N2c3ccccc3CC2c2nc(C(C)C)no2)nn1C (stereo not drawn)	11%[5.79 µM]
CC(c1cccs1)N(C)C(=O)c1ccc(C(F)(F)F)cc1 (stereo not drawn)	-20%[44.1 µM]
COc1ccccc1C(=O)NC[C@@H]1C=C(C)[C@H](CC(=O)N2CCCC2)C[C@H]1C(C)C	13µM*
O=C(c1ccc(C(F)(F)F)cc1)N1CCn2c(nn(-c3ccncc3)c2=O)C1	9%
COCCNC(=O)[C@H]1CN2CCC1C[C@@H]2Cn1cc(-c2cccc(N)c2)nn1 (stereo partly drawn)	-9%[44.1 µM]
NCc1cccc(-c2cncnc2)c1	6%[44.1 µM]
CNC(=O)CCn1ncc2cc(OCc3ccccc3-c3cnc(OC)nc3)ccc21	i
COc1cccc(N2CCN(C(=O)CN3CC4CC(C3)[C@H]3CCCC(=O)N3C4)CC2)c1 (stereo partly drawn)	-8%
COc1ccc(-c2cc([C@H]3CN4CC[C@H]3C[C@@H]4CNC(=O)c3ccco3)n(C)n2)cc1	-14%[44.1 µM]
COCCNC(=O)[C@@H]1C[C@H](Oc2cccnc2)CN1C(=O)c1cnccn1	13%
Cc1nc(-c2ccccc2)n(Cc2nc(-c3ccc(Cl)cc3)oc2C)c(=O)c1CCO	i
C=CCN(C)C[C@H]1CN2CC[C@H]1C[C@@H]2CNS(=O)(=O)c1ccc(C)cc1	11µM*
COc1ccc(NC(=O)Cn2cc(C(=O)C3CC3)c3ccccc32)cc1	0%
COc1ccc(CNC[C@H]2C[C@@H]3CCN2C[C@@H]3c2cc(-c3ccc(F)cc3)nn2C)cc1	13µM*
COc1cccc(CN2CCc3c(cc(C(=O)Nc4cc(OC)cc(OC)c4)n3C)C2)c1	8.9µM*
CN(Cc1ccccc1)Cc1ccccc1OCC(O)CN1CCCCC1 (stereo not drawn)	0.79µM*
C#C[C@H]1CN2CC[C@H]1C[C@@H]2CNS(=O)(=O)c1ccc(NC(C)=O)cc1	-6%[44.1 µM]
CCC(CC)c1cc([C@H]2CN3CC[C@H]2C[C@@H]3CNC(=O)Cc2cccs2)nc(-c2ccncc2)n1	0.71µM*
CCN1CCN(C(=O)c2cc(-c3ccccc3)cn2C)CC1	2%
CN1CCN(C(=O)Cc2c[nH]c3ncc(-c4ccc(F)c(Cl)c4)cc23)CC1	11µM*
COc1ccc(NC(=O)N2CCC(Oc3ncccc3C(=O)N3CCOCC3)C2)cc1F (stereo not drawn)	27%
SMILES	Pf Dd2 inh
Cc1ccc(NC(=O)N2CCCC(Cn3cnc4cccnc43)C2)cc1F (stereo not drawn)	-25%
O=C(Nc1cc(-c2nc3cc(Cl)ccc3o2)ccc1Cl)c1cc([N+](=O)[O-])ccc1N1CCOCC1	6%
Cc1ccc(NC(=O)Cn2c(N3CCC(C)CC3)nc(C)cc2=O)c(C)c1	i
CC(=O)c1cccc(NC(=O)NC[C@H]2C[C@@H]3CCN2C[C@@H]3c2cc(-c3cccs3)nc(C)n2)c1	i
COc1cc(F)cc(-c2ccc(COc3ccc4c(cnn4CCC(=O)O)c3)cc2)c1	-18%[44.1 µM]
COc1ccc(C(=O)Nc2nc3n(n2)C(c2ccccc2)C=C(c2ccccc2)N3)cc1 (stereo not drawn)	i
C#C[C@H]1CN2CC[C@H]1C[C@@H]2CNCc1ccc(C(C)C)cc1	i
COc1ccccc1-c1cccc(COc2ccc3c(cnn3CC[S+](C)(=O)[O-])c2)c1	-29%[44.1 µM]
O=C(CN1CCN(C2CCCC2)CC(O)C1)NCCc1ccccc1 (stereo not drawn)	-20%
C[C@]1(CO)[C@H]2Cc3sc(NC(=O)c4ccco4)nc3[C@@H](CC(=O)Nc3ccccc3)[C@]2(C)CC[C@H]1O	7.1µM*
O=C(Nc1ccccc1F)N1CCC(N2C(=O)C3(CCCCC3)C2c2ccccc2)CC1 (stereo not drawn)	i
CN1CC(=O)N(C2CCCNCC2)Cc2c1ncnc2N1CCCC(O)C1 (stereo not drawn)	12%
Cc1cc(C(F)(F)F)n(CC(C)CNc2ncncn2)n1 (stereo not drawn)	i
CCOc1ccccc1NC(=O)N1CCC(N2CC(OCCOC)C23CCCCC3)CC1 (stereo not drawn)	i
CCN(Cc1cnn(C)c1)C(=O)C1CCC(=O)N(Cc2cccc(OC)c2)C1 (stereo not drawn)	28%
COc1ccccc1NC(=O)CSc1nc(-c2ccc(C)cc2)nc2c1Cc1c(CO)cnc(C)c1O2	-25%
O=C(CC(F)(F)F)N1CCC(c2noc(-c3cccnc3)n2)C1 (stereo not drawn)	4%[5.79 µM]
COc1ccccc1N1CCN(Cc2cc(COC(C)C)c3cccnc3c2O)CC1	1.6µM*
C#CCNC(=O)C[C@@H]1c2nc(NC(=O)C(C)(C)C)sc2C[C@@H]2[C@](C)(CO)[C@H](O)CC[C@]21C	i
